The supplement of paper PMC10849652
The full data set covers some 7,900 targets. This sample favours those with a hit. About 0.6% of all pairs of compound and target were hits. Values without a mark were called inactive.

How the values were obtained:
Assay in all cases: log2 fold change, soluble protein after heating vs DMSO (PISA); higher = thermal stabilisation; K562 cells, 10 uM, 30 min; active = over 0.2 and 3.5 SD of the protein, either way, in both replicates (recomputed)
[1] = compound: C1COCCN1CCN2C3=CC=CC=C3N=C2NC(=O)C4=CC(=CC=C4)[N+](=O)[O-] [IRAK-1-4 Inhibitor I]
Method in brief: (§1)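 K562 cells at 2×10^6 cells/mL were exposed to 10 μM compound for 30 min, then aliquots were heated for 3 min across 48°C-58°C, pooled, and extracted in PBS containing 0.5% NP-40 at 4°C. The supernatant after 21,000xg for 90 min was taken as soluble protein and measured by TMTpro 16plex LC-MS/MS with channel sums equalised. Thermal stability is reported relative to control samples, with values from duplicates. Fold changes are given on a log2 scale.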

[2] = compound: C=CC(=O)N1CCC[C@@H](n2nc(-c3ccc(Oc4ccccc4)cc3)c3c(N)ncnc32)C1 [ibrutinib]
Method in brief: as §1

[3] = compound: CC(=O)c1cnc2ccc(-c3cc(Cl)c(O)c(Cl)c3)nc2c1N[C@H]1CC[C@H](CN(C)C)CC1
Method in brief: as §1

[4] = compound: CC(C)(C)Cn1c(N)nc2ccc(-c3[nH]c(C(C)(C)C)nc3-c3ccc(F)cc3)nc21 [ralimetinib]
Method in brief: as §1

[5] = compound: CC(C)(O)CC(=O)NCCn1ccc2ncnc(Nc3ccc(Oc4cccc(C(F)(F)F)c4)c(Cl)c3)c21
Method in brief: as §1

[6] = compound: CC(C)C1=C2N=C(C=C(N2N=C1)NCC3=CC=CC=C3)NCCCCCCN
Method in brief: as §1

[7] = compound: CC(C)C[C@@H](C=O)NC(=O)[C@H](CC(C)C)NC(=O)[C@H](CC(C)C)NC(=O)OCc1ccccc1
Method in brief: as §1

[8] = compound: CC(C)N(C[C@H]1O[C@@H](n2cnc3c(N)ncnc32)[C@H](O)[C@@H]1O)[C@H]1C[C@@H](CCc2nc3cc(C(C)(C)C)ccc3[nH]2)C1 [pinometostat]
Method in brief: as §1

[9] = compound: CC1=C(C(CC(=O)N1)C2=CC=C(C=C2)C(F)(F)F)C(=O)NC3=C(C=C4C(=C3)C=NN4)F
Method in brief: as §1

[10] = compound: CC1=C(C2=C(C=C1)C(=O)C3=CC=CC=C3N2CCCN)C
Method in brief: as §1

[11] = compound: CC1=C(C=C(C=C1)NC(=O)C2=CC(=CC=C2)C(C)(C)C#N)NC3=CC4=C(C=C3)N=CN(C4=O)C
Method in brief: as §1

[12] = compound: CC1=C(C=C(C=C1)NC(=O)C2=CC(=CC=C2)N(C)C)NC(=O)C3=CC=C(C=C3)O
Method in brief: as §1

[13] = compound: CC1=CC=C(C=C1)SC2=C3C=C(SC3=CN=C2)C(=O)N
Method in brief: as §1

[14] = compound: CC1=NC(=CC=C1)C2=C(N=C(N2)C(C)(C)C)C3=CC4=NC=CN=C4C=C3
Method in brief: as §1

[15] = compound: CCCCN(Cc1ccc(C(=O)NO)cc1)C(=O)Nc1ccccc1 [Nexturastat A]
Method in brief: as §1

[16] = compound: CCCS(=O)(=O)Nc1ccc(F)c(C(=O)c2c[nH]c3ncc(-c4ccc(Cl)cc4)cc23)c1F [vemurafenib]
Method in brief: as §1

[17] = compound: CCCS(=O)(=O)Nc1ccc(F)c(C(=O)c2c[nH]c3ncc(Cl)cc23)c1F
Method in brief: as §1

[18] = compound: CCCc1cc(C)[nH]c(=O)c1CNC(=O)c1cc(-c2ccnc(N3CCN(C)CC3)c2)cc2c1cnn2C(C)C
Method in brief: as §1

[19] = compound: CCN(CC)Cc1ccc2cc(COC(=O)Nc3ccc(C(=O)NO)cc3)ccc2c1 [givinostat]
Method in brief: as §1

[20] = compound: CCN(CCCOc1ccc2c(Nc3cc(CC(=O)Nc4cccc(F)c4)[nH]n3)ncnc2c1)CCOP(=O)(O)O [barasertib]
Method in brief: as §1

Sequence of UniProt Q5T5C0 (Q5T5C0 whole entry, looked up): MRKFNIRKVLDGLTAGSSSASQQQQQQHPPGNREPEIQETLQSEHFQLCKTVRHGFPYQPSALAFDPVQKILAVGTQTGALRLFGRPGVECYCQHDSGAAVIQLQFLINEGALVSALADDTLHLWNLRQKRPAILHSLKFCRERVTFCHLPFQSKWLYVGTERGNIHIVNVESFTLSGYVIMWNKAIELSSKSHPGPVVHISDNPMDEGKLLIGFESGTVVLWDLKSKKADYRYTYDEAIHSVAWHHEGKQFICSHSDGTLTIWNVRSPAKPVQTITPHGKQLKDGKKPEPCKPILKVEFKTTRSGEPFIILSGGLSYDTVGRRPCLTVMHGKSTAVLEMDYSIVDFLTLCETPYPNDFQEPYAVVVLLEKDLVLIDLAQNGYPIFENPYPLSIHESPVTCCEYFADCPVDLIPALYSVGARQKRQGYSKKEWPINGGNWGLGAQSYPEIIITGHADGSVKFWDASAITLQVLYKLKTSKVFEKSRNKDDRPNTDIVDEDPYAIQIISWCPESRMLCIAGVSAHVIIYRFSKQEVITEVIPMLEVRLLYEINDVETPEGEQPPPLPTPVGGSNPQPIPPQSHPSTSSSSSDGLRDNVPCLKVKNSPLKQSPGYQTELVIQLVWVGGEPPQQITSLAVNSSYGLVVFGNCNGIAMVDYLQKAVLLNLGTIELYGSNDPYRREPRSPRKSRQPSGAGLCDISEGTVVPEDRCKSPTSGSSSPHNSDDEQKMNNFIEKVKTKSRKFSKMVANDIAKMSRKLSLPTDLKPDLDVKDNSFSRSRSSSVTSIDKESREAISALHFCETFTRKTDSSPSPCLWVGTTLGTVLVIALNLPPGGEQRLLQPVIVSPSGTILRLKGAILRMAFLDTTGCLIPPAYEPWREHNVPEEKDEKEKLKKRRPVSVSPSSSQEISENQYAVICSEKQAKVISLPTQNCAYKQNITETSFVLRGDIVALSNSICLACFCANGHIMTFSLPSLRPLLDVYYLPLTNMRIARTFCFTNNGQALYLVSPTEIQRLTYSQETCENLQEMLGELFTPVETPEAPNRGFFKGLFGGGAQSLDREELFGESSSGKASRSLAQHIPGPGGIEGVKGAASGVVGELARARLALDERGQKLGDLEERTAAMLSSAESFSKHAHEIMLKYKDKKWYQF
Sequence of UniProt O15400 (O15400 whole entry, looked up): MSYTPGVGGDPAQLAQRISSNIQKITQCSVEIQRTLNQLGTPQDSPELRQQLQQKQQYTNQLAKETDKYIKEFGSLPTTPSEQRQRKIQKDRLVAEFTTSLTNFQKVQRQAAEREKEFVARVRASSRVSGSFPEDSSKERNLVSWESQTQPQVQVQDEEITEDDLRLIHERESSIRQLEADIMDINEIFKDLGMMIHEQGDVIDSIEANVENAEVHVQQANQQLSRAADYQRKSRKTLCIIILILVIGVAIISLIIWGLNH
Sequence of UniProt Q92844 (Q92844 whole entry, looked up): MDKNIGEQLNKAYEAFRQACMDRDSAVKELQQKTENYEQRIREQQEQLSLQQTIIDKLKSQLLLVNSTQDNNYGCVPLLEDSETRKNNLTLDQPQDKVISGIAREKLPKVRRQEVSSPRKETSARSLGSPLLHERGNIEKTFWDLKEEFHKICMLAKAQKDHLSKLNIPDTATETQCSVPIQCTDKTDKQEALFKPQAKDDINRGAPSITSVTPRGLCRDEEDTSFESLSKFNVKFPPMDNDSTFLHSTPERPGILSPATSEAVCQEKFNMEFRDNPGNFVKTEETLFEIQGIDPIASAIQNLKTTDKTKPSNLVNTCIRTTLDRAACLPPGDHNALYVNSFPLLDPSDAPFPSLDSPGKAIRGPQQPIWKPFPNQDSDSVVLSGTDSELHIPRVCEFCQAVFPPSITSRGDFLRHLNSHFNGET
Sequence of UniProt Q13043 (Q13043 whole entry, looked up): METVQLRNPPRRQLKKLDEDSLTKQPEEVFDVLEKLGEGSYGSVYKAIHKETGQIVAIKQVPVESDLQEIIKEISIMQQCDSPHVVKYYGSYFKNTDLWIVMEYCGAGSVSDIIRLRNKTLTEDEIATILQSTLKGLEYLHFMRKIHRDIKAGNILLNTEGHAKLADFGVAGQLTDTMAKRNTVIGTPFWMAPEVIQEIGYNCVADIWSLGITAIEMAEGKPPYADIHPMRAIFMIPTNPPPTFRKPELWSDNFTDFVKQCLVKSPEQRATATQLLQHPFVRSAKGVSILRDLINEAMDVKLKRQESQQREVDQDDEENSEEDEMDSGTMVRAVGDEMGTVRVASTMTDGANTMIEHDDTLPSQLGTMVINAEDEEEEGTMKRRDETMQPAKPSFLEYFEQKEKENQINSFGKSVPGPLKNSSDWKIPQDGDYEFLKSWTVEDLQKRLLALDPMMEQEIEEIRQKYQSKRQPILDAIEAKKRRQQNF
Sequence of UniProt P63165 (P63165 whole entry, looked up): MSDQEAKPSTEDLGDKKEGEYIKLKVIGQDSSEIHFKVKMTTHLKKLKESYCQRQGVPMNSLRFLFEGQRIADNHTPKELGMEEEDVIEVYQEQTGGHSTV
Sequence of UniProt Q5M775 (Q5M775 whole entry, looked up): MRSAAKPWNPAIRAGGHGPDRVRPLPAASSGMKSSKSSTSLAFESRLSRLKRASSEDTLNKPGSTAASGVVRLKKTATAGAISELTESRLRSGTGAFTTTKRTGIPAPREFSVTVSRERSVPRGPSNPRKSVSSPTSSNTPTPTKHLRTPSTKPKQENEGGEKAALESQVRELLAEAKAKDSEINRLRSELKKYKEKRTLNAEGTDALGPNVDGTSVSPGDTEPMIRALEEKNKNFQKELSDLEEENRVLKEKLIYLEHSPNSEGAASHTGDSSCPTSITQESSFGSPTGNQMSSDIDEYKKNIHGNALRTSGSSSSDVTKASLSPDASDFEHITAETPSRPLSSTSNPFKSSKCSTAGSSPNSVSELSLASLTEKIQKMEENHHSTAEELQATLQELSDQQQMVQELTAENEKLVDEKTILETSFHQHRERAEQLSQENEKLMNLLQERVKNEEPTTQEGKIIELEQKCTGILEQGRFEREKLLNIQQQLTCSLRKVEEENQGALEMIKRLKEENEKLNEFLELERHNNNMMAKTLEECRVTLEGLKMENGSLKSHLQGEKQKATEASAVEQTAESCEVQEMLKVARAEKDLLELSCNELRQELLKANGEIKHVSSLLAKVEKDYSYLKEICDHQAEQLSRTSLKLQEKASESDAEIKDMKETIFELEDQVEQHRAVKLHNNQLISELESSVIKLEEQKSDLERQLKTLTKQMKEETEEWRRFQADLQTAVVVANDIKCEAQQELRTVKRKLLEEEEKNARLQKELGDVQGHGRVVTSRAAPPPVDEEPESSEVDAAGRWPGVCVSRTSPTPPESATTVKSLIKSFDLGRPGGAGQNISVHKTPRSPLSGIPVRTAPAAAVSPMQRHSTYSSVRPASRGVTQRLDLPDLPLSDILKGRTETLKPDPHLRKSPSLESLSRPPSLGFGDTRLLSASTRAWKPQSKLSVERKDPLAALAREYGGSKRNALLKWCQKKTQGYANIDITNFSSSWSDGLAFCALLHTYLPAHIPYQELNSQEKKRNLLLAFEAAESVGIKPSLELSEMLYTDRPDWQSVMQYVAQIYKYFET
Sequence of UniProt P08047 (P08047 whole entry, looked up): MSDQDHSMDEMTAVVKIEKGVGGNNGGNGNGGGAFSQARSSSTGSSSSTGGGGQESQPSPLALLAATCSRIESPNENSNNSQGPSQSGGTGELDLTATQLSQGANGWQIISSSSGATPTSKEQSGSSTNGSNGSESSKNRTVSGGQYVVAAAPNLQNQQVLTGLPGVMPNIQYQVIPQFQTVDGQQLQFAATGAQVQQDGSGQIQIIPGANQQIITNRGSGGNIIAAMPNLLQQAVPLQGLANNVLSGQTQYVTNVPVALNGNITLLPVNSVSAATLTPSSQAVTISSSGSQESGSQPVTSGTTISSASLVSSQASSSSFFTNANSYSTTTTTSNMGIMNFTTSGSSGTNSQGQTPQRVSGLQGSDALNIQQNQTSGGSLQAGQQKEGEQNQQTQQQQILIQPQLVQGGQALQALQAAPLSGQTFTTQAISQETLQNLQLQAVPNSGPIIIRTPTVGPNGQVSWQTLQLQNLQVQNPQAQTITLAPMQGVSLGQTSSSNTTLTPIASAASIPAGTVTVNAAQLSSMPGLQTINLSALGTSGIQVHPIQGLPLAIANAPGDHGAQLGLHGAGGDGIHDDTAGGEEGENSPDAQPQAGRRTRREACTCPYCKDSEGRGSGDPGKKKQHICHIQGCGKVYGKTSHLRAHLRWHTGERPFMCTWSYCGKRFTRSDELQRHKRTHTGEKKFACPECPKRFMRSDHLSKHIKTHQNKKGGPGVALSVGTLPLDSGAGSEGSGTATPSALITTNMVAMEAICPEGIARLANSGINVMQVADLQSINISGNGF
Sequence of UniProt Q9H5Q4 (Q9H5Q4 whole entry, looked up): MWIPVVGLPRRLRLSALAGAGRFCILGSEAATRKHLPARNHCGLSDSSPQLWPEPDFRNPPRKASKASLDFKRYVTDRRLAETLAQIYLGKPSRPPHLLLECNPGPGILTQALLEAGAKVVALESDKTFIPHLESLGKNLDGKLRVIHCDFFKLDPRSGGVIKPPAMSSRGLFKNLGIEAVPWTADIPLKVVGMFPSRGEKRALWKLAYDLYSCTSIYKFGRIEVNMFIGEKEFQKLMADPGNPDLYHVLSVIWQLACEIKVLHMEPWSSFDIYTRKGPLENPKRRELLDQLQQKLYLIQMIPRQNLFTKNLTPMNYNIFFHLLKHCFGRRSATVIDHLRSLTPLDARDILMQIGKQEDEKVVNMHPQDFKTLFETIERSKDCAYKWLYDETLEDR
Sequence of UniProt P53597 (P53597 whole entry, looked up): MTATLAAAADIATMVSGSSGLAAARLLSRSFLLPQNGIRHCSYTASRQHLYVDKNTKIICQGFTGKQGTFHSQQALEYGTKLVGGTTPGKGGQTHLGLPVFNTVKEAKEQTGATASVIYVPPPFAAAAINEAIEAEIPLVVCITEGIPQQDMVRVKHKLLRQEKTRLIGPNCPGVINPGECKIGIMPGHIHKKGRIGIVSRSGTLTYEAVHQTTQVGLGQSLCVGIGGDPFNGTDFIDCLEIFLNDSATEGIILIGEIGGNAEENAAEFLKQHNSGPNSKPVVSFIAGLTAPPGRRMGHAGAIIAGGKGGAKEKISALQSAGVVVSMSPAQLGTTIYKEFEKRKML

Row | Target | log2 fold change [1] | log2 fold change [2] | log2 fold change [3] | log2 fold change [4] | log2 fold change [5] | log2 fold change [6] | log2 fold change [7] | log2 fold change [8] | log2 fold change [9] | log2 fold change [10] | log2 fold change [11] | log2 fold change [12] | log2 fold change [13] | log2 fold change [14] | log2 fold change [15] | log2 fold change [16] | log2 fold change [17] | log2 fold change [18] | log2 fold change [19] | log2 fold change [20]
1 | TANK (UniProt Q92844) | -0.035 | 0.087 | -0.181 | 0.034 | -0.024 | 0.007 | 0.127 | -0.047 | 0.033 | -0.053 | -0.076 | 0.059 | 0.007 | 0.028 | -0.047 | -0.031 | -0.018 | 0.065 | 0.013 | 0.089
2 | SUCLG1 (UniProt P53597) | 0.048 | 0.01 | -0.018 | -0.039 | -0.07 | -0.058 | -0.01 | -0.04 | -0.017 | 0.053 | -0.02 | -0.008 | -0.001 | 0.025 | -0.032 | 0.009 | 0 | -0.006 | -0.102 | 0.019
3 | TBC1D10B (UniProt Q4KMP7) | -0.001 | 0.025 | -0.342 (active) | 0.009 | -0.006 | -0.027 | 0.021 | 0.063 | -0.015 | 0.057 | -0.019 | 0.015 | 0.025 | 0 | -0.051 | 0.004 | 0.048 | 0.014 | 0.018 | 0.01
4 | TGFBI (UniProt Q15582) | 0.026 | 0.149 | 0.045 | -0.099 | 0.244 | -0.044 | 0.05 | -0.092 | 0.115 | -0.039 | -0.167 | 0.101 | 0.062 | 0.091 | -0.082 | 0.157 | -0.044 | -0.255 | -0.08 | 0.068
5 | SRSF11 (UniProt Q05519) | -0.116 | -0.014 | -0.416 (active) | 0.01 | -0.049 | -0.255 | -0.005 | -0.016 | -0.011 | 0.026 | -0.029 | -0.058 | 0.009 | 0.032 | -0.022 | 0.007 | 0.087 | 0.053 | 0.059 | 0.023
6 | TFB2M (UniProt Q9H5Q4) | 0.037 | -0.029 | -0.013 | -0.085 | -0.136 | -0.08 | 0.02 | 0.012 | -0.03 | 0.005 | -0.017 | 0 | 0.008 | 0.086 | -0.077 | 0.035 | 0.073 | -0.058 | 0.017 | 0.048
7 | SP1 (UniProt P08047) | 0.013 | 0.024 | 0.029 | -0.049 | -0.031 | -0.05 | 0.064 | 0.04 | 0.043 | -0.312 (active) | 0.023 | -0.068 | -0.067 | -0.033 | 0.034 | -0.017 | -0.069 | -0.018 | -0.114 | 0.011
8 | STX7 (UniProt O15400) | -0.01 | 0.024 | 0.011 | -0.039 | 0.012 | -0.087 | -0.009 | -0.109 | 0 | 0.017 | -0.003 | 0.025 | -0.002 | 0.055 | -0.023 | -0.036 | 0 | 0 | -0.002 | -0.02
9 | SUPT16H (UniProt Q9Y5B9) | -0.155 | -0.139 | -0.259 | -0.059 | -0.174 | -0.26 | 0.083 | 0.044 | -0.015 | -1.34 (active) | 0.082 | -0.081 | 0.01 | 0.102 | -0.019 | 0.186 | 0.093 | 0.061 | 0.223 | 0.187
10 | TAMM41 isoform 3 (UniProt Q96BW9) | 0.075 | 0.022 | -0.061 | -0.04 | -0.172 | -0.214 | 0.043 | 0.015 | 0.013 | 0.169 | -0.021 | -0.013 | 0.049 | 0.056 | -0.084 | -0.006 | 0.04 | -0.062 | 0.036 | 0.046
11 | SOAT1 (UniProt P35610) | 0.1 | -0.008 | -0.031 | 0.031 | -0.04 | -0.014 | 0.303 | -0.017 | -0.041 | 0.053 | 0.259 | -0.044 | 0.038 | -0.03 | 0.002 | -0.036 | -0.015 | -0.137 | 0.152 | 0.001
12 | TK1 (UniProt P04183) | 0.037 | 0.025 | 0.003 | -0.048 | -0.016 | 0.059 | -0.001 | -0.013 | 0.06 | -0.01 | -0.035 | 0.001 | 0.01 | -0.004 | 0.014 | 0.003 | -0.012 | -0.095 | 0.011 | 0.011
13 | SPECC1 (UniProt Q5M775) | 0.01 | -0.068 | -0.035 | -0.107 | 0.025 | 0.08 | 0.003 | -0.25 | 0.048 | -0.01 | -0.028 | -0.015 | 0.094 | -0.063 | -0.08 | -0.094 | -0.06 | -0.102 | 0.035 | 0.062
14 | STXBP5 (UniProt Q5T5C0) | -0.025 | -0.037 | -0.073 | 0.029 | -0.038 | -0.107 | -0.049 | 0.025 | 0.018 | 0.048 | -0.021 | -0.041 | -0.007 | -0.006 | -0.002 | -0.038 | 0.013 | -0.006 | 0.022 | -0.004
15 | SUMO1 (UniProt P63165) | -0.079 | -0.007 | -0.077 | 0.053 | 0.139 | -0.065 | 0.01 | 0.022 | 0.042 | -0.125 | -0.064 | -0.045 | 0.4 | 0.024 | -0.142 | -0.051 | 0.657 (active) | -0.071 | -0.172 | -0.055
16 | STK4 (UniProt Q13043) | -0.012 | -0.078 | -0.233 (active) | 0.002 | -0.018 | -0.019 | 0.015 | 0.008 | 0.023 | 0.019 | -0.065 | 0.018 | -0.022 | 0.007 | 0.004 | -0.024 | -0.014 | 0.005 | -0.006 | 0.032
